Rab7 wt GTP bind – alters GTP binding to wildtype dog Rab7 | GST-Rab7 beads, fluorescent GTP binding, flow cytometry; actives lie on both sides; untreated = 100%, excess cold GTP = 0% | GTP binding activity (percent of control), % at 10 µM | 190,000 compounds, 0.055% hits;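 active = fluorescent GTP binding to Rab7 beads changed by at least 20 points from the 100% baseline, either direction, mostly lower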;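 note: median green fluorescence of bound Bodipy-FL-GTP per Rab7 bead population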
HRas wt GTP – human HRas wildtype GTP binding, change in either direction. P01112. GST-Ras wt beads, Bodipy-FL-GTP binding, flow cytometry; actives lie on both sides. GTP binding activity, % at 10 µM. 190,000 compounds, 0.14% hits;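 active = GTP binding activity at least 20% away from the 100% baseline, either lowered as inhibitor or raised as activator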
Target sequence (P01112 whole entry, looked up): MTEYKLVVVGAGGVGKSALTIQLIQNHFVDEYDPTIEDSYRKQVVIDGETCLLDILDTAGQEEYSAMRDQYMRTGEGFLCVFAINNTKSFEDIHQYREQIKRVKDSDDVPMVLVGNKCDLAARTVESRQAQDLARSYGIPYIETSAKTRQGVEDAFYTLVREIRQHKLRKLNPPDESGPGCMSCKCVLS
Rac1 wt GTP bind – modulators of human Rac1 wildtype GTP binding; P63000; GST-Rac1 beads, fluorescent GTP binding, flow cytometry; actives lie on both sides; 0 = cold GTP competed, 100 = untreated; GTP binding activity (% of control), % at 10 µM; 190,000 compounds, 0.27% hits; AID 757;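 active = GTP binding activity at least 20 points away from the 100% control level, either lower or higher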
Rab2A wt mod – changes GTP binding to wildtype dog Rab2A, up or down; P61105; GST-Rab2 wt beads, Bodipy-GTP binding, flow cytometry; GTP binding activity, % at 10 µM; 190,000 compounds, 0.19% hits;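 active = GTP binding activity at least 20 points away from 100%, either lowered or raised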
Cdc42 wt – changes GTP binding to wildtype human Cdc42; GST-Cdc42 beads, Bodipy-GTP binding, flow cytometry; actives lie on both sides; 190,000 compounds, 0.2% hits; P60953; percent activity (GTP binding), % at 10 µM;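 active = percent activity GTP binding at least 20 points away from the 100% baseline, either down as inhibitor or up as activator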;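 note: median bead fluorescence of bound Bodipy-FL-GTP at 100 nM; below 100% means less GTP binding so inhibitor and above means activator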
Target sequence (P60953 whole entry, looked up): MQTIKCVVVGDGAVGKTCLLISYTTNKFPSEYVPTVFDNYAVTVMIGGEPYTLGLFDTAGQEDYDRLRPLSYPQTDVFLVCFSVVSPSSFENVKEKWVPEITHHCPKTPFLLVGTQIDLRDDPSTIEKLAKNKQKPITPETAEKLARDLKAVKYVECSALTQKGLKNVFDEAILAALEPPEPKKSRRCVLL
Rac1 act GTP bind – modulators of GTP binding to human Rac1 activated mutant. P63000. 190,000 compounds, 0.11% hits. GST-Rac1 activated beads, fluorescent GTP binding, flow cytometry; actives lie on both sides; 100% means binding = to untreated wells. percent activity (GTP binding), % at 10 µM. AID 764;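 active = GTP binding at least 20 percentage points away from the 100% baseline, in either direction, so actives lie on both sides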
A number is an active result; - = inactive; [ ] = dose if it differs, or a comment. An excerpt weighted towards active compounds, which were near 0.38% of everything screened.

SMILES | Rab7 wt GTP bind | HRas wt GTP | Rac1 wt GTP bind | Rab2A wt mod | Cdc42 wt | Rac1 act GTP bind
COC(=O)C1CC(c2ccc(Cl)cc2)=NO1 (centres undefined) | - | - | - | - | - | -
COc1cccc(N2CCN(C(=O)CCCCCNc3nc(=S)[nH]c4ccccc34)CC2)c1 | - | - | 74.0 | - | 79.0 | -
CC(C)Cn1c(N)c(S(=O)(=O)c2cccs2)c2nc3ccccc3nc21 | - | - | - | - | - | -
Cc1cc(C(=O)NCC(=O)OCC(=O)NCCc2ccccc2)ccc1[N+](=O)[O-] | - | - | - | - | - | -
O=c1c2ccccc2nc2ccc(NCc3cccs3)nn12 | - | 79 | 74 | 74 | 76 | -
CCNC(=S)N=Nc1c(O)[nH]c2ccc([N+](=O)[O-])cc12 | - | 67 | 58 | 65 | 65 | -
O=C1c2ccccc2-n2c1nc1ccccc1c2=O | - | - | 77 | - | - | -
O=C(OC1CCCCC1)c1ccc(NC(=O)C2CCCCC2)cc1 | - | - | - | - | 79 | -
O=C(O)CC/C(=C\c1ccc(N2CCOCC2)c([N+](=O)[O-])c1)c1nc2ccccc2s1 | - | 77 | - | 74 | 71 | 72
Cc1ccc(S(=O)(=O)Cc2ccc(C(=O)N3CCN(c4cc(C)ccc4C)CC3)o2)cc1 | - | - | - | - | - | 77.0
COc1cc(/C=C2/C(C)=C(C#N)c3nc(N)c(C#N)c(C)c32)ccc1OCC(=O)O | - | - | - | - | - | -
COc1ccc(OC)c(C(C(=O)NCc2ccco2)N(C(=O)Cn2nnc3ccccc32)C2CC2)c1 (centres undefined) | - | 121.0[activator] | 130.0[activator] | 121.0[activator] | 126.0[activator] | -
NCc1ccccc1COc1ccccc1 | - | - | - | - | - | -
CCC(Sc1nc(-c2ccccc2)cc(=O)[nH]1)C(=O)O (centres undefined) | - | - | - | - | - | -
O=C(CCN1CCCC1Cc1ccccc1)c1ccc2c(c1)OCCO2 (centres undefined) | - | - | - | - | 76 | -
Cc1cc(NC(=O)CSc2nc3ccccc3c(=O)n2C2CCCC2)no1 | - | - | - | - | - | -
Cc1ccccc1NC(=O)c1cc2c(C)nc3ccccc3c2o1 | - | - | - | - | - | -
Cc1cc2ncn(CCC(=O)NC(C)(C)C)c2cc1C | - | - | 77.0 | - | - | -
CCOc1ccc2ccccc2c1/C=N/n1cncn1 | - | - | 130[activator] | - | - | -
CC1Cc2ccccc2N1S(=O)(=O)c1cccc(C(=O)NCCCO)c1 (centres undefined) | - | - | 123[activator] | - | - | -
CCOC(=O)CS(=O)(=O)c1ccc(O)cc1 | - | - | - | - | - | -
Cc1nn(-c2ccc(F)cc2)c(C)c1/C=C/C(=O)N1CCNC(=O)C1 | - | - | - | - | - | -
CC(C)CNS(=O)(=O)c1ccc(CCC(=O)Nc2ccc3c(c2)OCO3)cc1 | - | - | - | - | - | -
c1cc2c(cc1-c1csc(NNC3=NCCCCC3)n1)OCCO2 | - | - | - | - | - | -
CCC(C)(C)C(=O)Nc1cccc(Cl)c1C | - | - | - | - | - | -
NC(=O)c1c(NC(=O)c2cnccn2)sc2c1CCCC2 | - | - | 70.0 | - | - | -
COc1ccc(CNC(=O)COC(=O)c2ccc(Br)cc2)cc1 | - | - | - | - | - | -
Cc1nc(NCc2ccccn2)c2ccccc2n1 | - | - | - | - | - | -
CCOC(=O)c1c(NC(=O)/C=C/c2ccc3c(c2)OCO3)sc(C)c1CC | - | - | - | - | - | 77
CCOC(=O)N1CCN(C(=O)CCc2ccc(S(=O)(=O)NCCc3ccccc3)cc2)CC1 | 20 | 37 | 29 | 32 | 33 | 32

From PubChem
